Source: PubChem
Hits are enriched below; roughly 4% of the tested compounds scored in any of these assays.
UGM FP inh: blocks M. tuberculosis UGM enzyme. actives 0.06% (n = 320,000). P9WIQ1. purified UGM, fluorescence polarization probe displacement. inhibition, % at 10 µM; in the data active = inhibition above about 10%, passing the limit was not always enough
GDH-TPI inh: GDH-TPI coupled enzyme inhibition counter-screen | actives 1.2% (n = 360,000) | GDH-TPI coupled enzyme counterscreen, NADH absorbance | AID 588335 | inhibition, % at 4.8 µM; in the data active = inhibition above about 30%;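 also: 0% = DMSO wells and 100% = wells lacking the enzyme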
Rv3671c inh: inhibits the M. tuberculosis serine protease Rv3671c; inhibition, % at 5.96 µM; actives 0.048% (n = 320,000);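 also: extracellular domain of Rv3671c used as enzyme; 0% = enzyme with DMSO and 100% = no enzyme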
RecA splice inh: inhibitors of M. tuberculosis RecA intein splicing; P9WHJ3; actives 0.75% (n = 290,000); cell-free RecA intein splicing, fluorescence; inhibition, % (no concentration beside the values); in the data active = inhibition above about 30%;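 also: 0% = vehicle wells and 100% = reference inhibitor control wells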
Target sequence (P9WHJ3 whole entry, looked up, canonical isoform): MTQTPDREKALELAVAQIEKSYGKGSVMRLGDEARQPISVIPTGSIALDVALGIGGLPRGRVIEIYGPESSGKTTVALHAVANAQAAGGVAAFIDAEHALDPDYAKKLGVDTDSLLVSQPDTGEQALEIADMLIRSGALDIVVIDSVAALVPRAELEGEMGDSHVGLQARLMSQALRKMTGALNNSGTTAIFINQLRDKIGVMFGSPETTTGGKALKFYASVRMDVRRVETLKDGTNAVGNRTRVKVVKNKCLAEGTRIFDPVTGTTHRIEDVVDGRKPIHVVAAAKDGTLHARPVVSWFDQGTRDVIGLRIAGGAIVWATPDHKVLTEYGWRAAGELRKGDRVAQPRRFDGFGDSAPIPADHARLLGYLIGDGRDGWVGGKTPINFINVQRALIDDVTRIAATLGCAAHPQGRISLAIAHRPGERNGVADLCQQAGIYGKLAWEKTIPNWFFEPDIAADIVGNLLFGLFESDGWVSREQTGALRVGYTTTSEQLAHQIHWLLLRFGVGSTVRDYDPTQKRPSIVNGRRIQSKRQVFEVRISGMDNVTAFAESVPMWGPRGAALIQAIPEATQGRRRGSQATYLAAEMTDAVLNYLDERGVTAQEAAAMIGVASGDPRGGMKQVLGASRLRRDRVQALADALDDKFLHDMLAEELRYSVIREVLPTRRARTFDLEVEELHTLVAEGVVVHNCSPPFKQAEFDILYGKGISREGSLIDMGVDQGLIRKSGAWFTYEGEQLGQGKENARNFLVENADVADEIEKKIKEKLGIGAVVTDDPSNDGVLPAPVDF
FBA Mtb inh: Mtb fructose-bisphosphate aldolase inhibition | purified M. tuberculosis FBA, fluorescence read-out | inhibition, % at 1 µM | actives 2.3% (n = 360,000) | AID 588726; in the data active = inhibition above about 27%;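 also: 0% = vehicle and 100% = reference inhibitor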
Mtb bLac sens: beta-lactam sensitization of Mtb H37Rv; M. tuberculosis H37Rv growth with meropenem, percent inhibition; inhibition, % at 25 µM; actives 0.27% (n = 330,000); call rule not given here;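 also: growth measured after seven days incubation then overnight dye step; 0% = bacteria only wells and 100% = bacteria with antibiotic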
Rv3671c confirm: Rv3671c protease inhibition, confirmation. shares compounds with Rv3671c inh. inhibition, % at 5.96 µM. actives 40% (n = 140). AID 2761
Active calls of the source: *. Rule as the data show it, unless noted: active = inhibition above about 38%; inactive = the rest.

For COc1ccc(-c2cc(C(F)(F)F)nc(S(=O)(=O)CCC(=O)N3CCOCC3)n2)cc1 the results were UGM FP inh -1, GDH-TPI inh 10, Rv3671c inh 60*, RecA splice inh 6, FBA Mtb inh 0, Mtb bLac sens 47 and Rv3671c confirm -7.
Screening COc1cccc(CNC(=O)c2ccc(NC(=O)C3=CSCCO3)cc2)c1 returned UGM FP inh -3, GDH-TPI inh 8, Rv3671c inh 61*, RecA splice inh 1, FBA Mtb inh 2, Mtb bLac sens 8 and Rv3671c confirm -6.
For CCNc1cc(O)ccc1C the results were UGM FP inh 4, GDH-TPI inh 6, Rv3671c inh 63*, FBA Mtb inh 2, Mtb bLac sens -2 and Rv3671c confirm 11.
Cc1ccc(CC(=O)N(C)CC(=O)Nc2ccc(N3CCOCC3)cc2)cc1C was read as UGM FP inh 2, GDH-TPI inh 4, Rv3671c inh 0, RecA splice inh -1, FBA Mtb inh 2 and Mtb bLac sens -3.
Screening Cc1ccc([C@H]2C[C@@H](n3cc(-c4ccc(F)cc4)nn3)[C@H](O)CN2CC2CCCCC2)cc1 returned GDH-TPI inh 8 and FBA Mtb inh 2.
Screening COc1ccc(-c2c(C#Cc3ccsc3)c3ccccc3n2C)cc1 returned UGM FP inh 0, GDH-TPI inh 12, Rv3671c inh -3, RecA splice inh 0, FBA Mtb inh 3 and Mtb bLac sens 94.
Screening COc1ccc(-c2c(C#N)c(N)n(N)c(=O)c2C#N)cc1Cl returned UGM FP inh 3, GDH-TPI inh 13, Rv3671c inh -3, RecA splice inh -1, FBA Mtb inh 4 and Mtb bLac sens 5.
O=[N+]([O-])c1ccc(NCc2ccccc2)c2nonc12 was read as UGM FP inh 7, Rv3671c inh 49*, RecA splice inh 5, Mtb bLac sens 6 and Rv3671c confirm 43*.
`COc1ccc(/C=C/C(=O)N2CCOCC2)cc1OC` gave UGM FP inh -2, GDH-TPI inh 21, Rv3671c inh -4, RecA splice inh 0, FBA Mtb inh 5 and Mtb bLac sens -1.
`CCCCn1c(-c2c(Cl)c(C)nn2C)n[nH]c1=S` gave UGM FP inh 3, GDH-TPI inh 1, Rv3671c inh 1, RecA splice inh 0, FBA Mtb inh 1 and Mtb bLac sens -6.
`COc1cccc(/C=N/Nc2ccc([N+](=O)[O-])cn2)c1O` gave UGM FP inh 0, GDH-TPI inh 5, Rv3671c inh 81*, RecA splice inh 3, FBA Mtb inh -8, Mtb bLac sens 15 and Rv3671c confirm -4.
For CCOC(=O)C1=C(C)NC(C)=C(C(=O)OCC)C1c1ccc(OC)c(OC)c1 the results were GDH-TPI inh 6 and FBA Mtb inh 7.
`COc1ccc(N2CCN(C(=O)COC(=O)c3oc4ccc(OC)cc4c3C)CC2)cc1` gave UGM FP inh -1, GDH-TPI inh 5, Rv3671c inh -5, RecA splice inh -1, FBA Mtb inh 14 and Mtb bLac sens 3.
For N#CC1(P(=O)(c2ccccc2)c2ccccc2)CCCC1 the results were UGM FP inh 1, GDH-TPI inh 7, Rv3671c inh 81*, RecA splice inh 0, FBA Mtb inh -1, Mtb bLac sens -8 and Rv3671c confirm 2.
CC(C)(C)c1ccc(Oc2coc3cc(OCC(=O)O)ccc3c2=O)cc1 was read as UGM FP inh 1, GDH-TPI inh -3, Rv3671c inh 49*, RecA splice inh -1, FBA Mtb inh 2, Mtb bLac sens -4 and Rv3671c confirm -11.
`CC(C)(C)OC(=O)N1CCC(Cc2cc(-c3cccc(Br)c3)no2)(C(=O)O)CC1` gave UGM FP inh -1, GDH-TPI inh 8, Rv3671c inh -10, RecA splice inh 17, FBA Mtb inh 0 and Mtb bLac sens 8.
For C(=N\Nc1nc2ccccc2[nH]1)/c1c[nH]c2ccccc12 the results were UGM FP inh 3, GDH-TPI inh 19, Rv3671c inh 41*, RecA splice inh 22, FBA Mtb inh 0, Mtb bLac sens 90 and Rv3671c confirm 92*.
For Oc1ccc(/C=N/Nc2ccnc3cc(Cl)ccc23)cc1O the results were UGM FP inh -1, GDH-TPI inh 5, Rv3671c inh 54*, RecA splice inh -1, FBA Mtb inh -3, Mtb bLac sens 1 and Rv3671c confirm 30.
For C(=N\Nc1nc2ccccc2[nH]1)/c1cccc2cccnc12 the results were UGM FP inh -1, GDH-TPI inh 18, Rv3671c inh 38*, RecA splice inh 4, FBA Mtb inh -1, Mtb bLac sens 83 and Rv3671c confirm 27.
C[n+]1c(-c2ccccc2)c2cc(N)ccc2c2ccc(N)cc21 was read as UGM FP inh -1, GDH-TPI inh 21, Rv3671c inh 74*, RecA splice inh 2, FBA Mtb inh -7, Mtb bLac sens 100 and Rv3671c confirm 90*.
`CC(=O)c1c(OC(=O)c2ccco2)c2ccccc2n1C` gave UGM FP inh -1, GDH-TPI inh 11, Rv3671c inh 74*, RecA splice inh 11, FBA Mtb inh 0, Mtb bLac sens 10 and Rv3671c confirm 77*.
COc1ccc(-c2ccc(-c3noc(-c4ccccc4C)n3)c(OC)n2)cc1 was read as UGM FP inh 0, GDH-TPI inh 4, Rv3671c inh -14, RecA splice inh 0, FBA Mtb inh 13 and Mtb bLac sens 92.
For Cc1nnc2c(N3CCN(C(=O)c4ccco4)CC3)nc3ccccc3n12 the results were UGM FP inh -2, GDH-TPI inh 18, Rv3671c inh 9, RecA splice inh -4, FBA Mtb inh 4 and Mtb bLac sens -3.
Screening CCOC(=O)c1c(C)[nH]sc1=S returned GDH-TPI inh 29, RecA splice inh 0 and FBA Mtb inh 1.
Screening Cc1nc2ccccc2n2c(O)c(CC(=O)O)cc12 returned UGM FP inh 0, GDH-TPI inh 8, Rv3671c inh 53*, RecA splice inh inactive, FBA Mtb inh 3, Mtb bLac sens 8 and Rv3671c confirm 5.
CC1CCCN(CC(O)COCC2COc3ccccc3O2)C1 (stereo not drawn) was read as UGM FP inh -4, GDH-TPI inh -3, Rv3671c inh -3, RecA splice inh 0, FBA Mtb inh 4 and Mtb bLac sens 12.
For C=C1c2cccc(O)c2C(O)=C2C(=O)[C@]3(O)C(O)=C(C(N)=O)C(=O)[C@@H](N(C)C)[C@@H]3[C@@H](O)[C@H]12 the results were UGM FP inh 6, GDH-TPI inh 13, Rv3671c inh 50*, RecA splice inh -10, FBA Mtb inh 0, Mtb bLac sens 79 and Rv3671c confirm 3.
`O=[N+]([O-])c1cc(/C=N/Nc2nc3ccccc3[nH]2)c(O)cc1O` gave UGM FP inh 0, Rv3671c inh 60*, RecA splice inh 40*, Mtb bLac sens 8 and Rv3671c confirm 29.
